# Laboratory results from PubChem BioAssay.
# The source made the active and inactive calls. No rule for the calls is given here.
# Test system: Aerobactin synthetase IucA (Klebsiella pneumoniae hvKP1)
# Assay: Biochemical IucA enzyme inhibition primary screen of the Spectrum library (AID 1346200);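 also: 100% = wells without compound and 0% = wells lacking enzyme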
# Conditions: malachite green pyrophosphate, A620, at 8 µM, hits give low values
row,SMILES,activity remaining
1,COCCCOc1cc(C[C@@H](C[C@H](N)[C@@H](O)C[C@H](C(=O)NCC(C)(C)C(N)=O)C(C)C)C(C)C)ccc1OC,107% (inactive)
2,C#C[C@]1(O)CCC2C3CCC4=CC(=O)CC[C@@H]4C3CC[C@@]21C (stereo partly drawn),108% (inactive)
3,COc1cc(C(=O)NCc2ccc(OCCN(C)C)cc2)cc(OC)c1OC,114% (inactive)
4,COC(=O)N/N=C/c1c[n+]([O-])c2ccccc2[n+]1[O-],109% (inactive)
5,Cn1nnnc1SCC1=C(C(=O)O)N2C(=O)C(NC(=O)C(O)c3ccccc3)C2SC1 (stereo not drawn),121% (inactive)
6,C=C(CC)C(=O)c1ccc(OCC(=O)O)c(Cl)c1Cl,100% (inactive)
7,CC(C)/C(O)=C1/C(=O)O[C@@H](c2ccoc2)[C@]2(C)C(O)[C@@H](O)[C@@]34OC5(C)OC67CC(C)(C(O)[C@]6(O)[C@@H](O)[C@]3(O5)C12)[C@H](CC(=O)O)[C@]74C (stereo partly drawn),92.7% (inactive)
8,CCC(C)C(=O)O[C@H]1C[C@H](O)C=C2C=C[C@H](C)[C@H](CC[C@@H](O)C[C@@H](O)CC(=O)O)C21 (stereo partly drawn),113% (inactive)
